# Results from PubChem BioAssay AID938 (National Center for Advancing Translational Sciences (NCATS), 2007).
# “And” between values parts separate entries of the source, which are not always exact repeats. Equal entries are not always repeated. About 1,800 (2.5%) of roughly 73,000 compounds were called active. Another 13% or so got no clear call; they are omitted. Calls come from the whole dose curve; as a rule, active = well fitted activation curve with a large enough effect; inconclusive = small, poorly fitted or top-dose-only effect; inactive = no such curve, though single readings can be large or run the other way. This excerpt belongs to a sample that is enriched for actives.
# Assay: qHTS Assay for Agonists of the Thyroid Stimulating Hormone Receptor: Activators of Intracellular cAMP Concentrations in Parental HEK 293; note: nearly all actives have a fitted effect of over 55% in size; for activation: % of control where 0% means no effect
# Details: parental HEK293 CNG cAMP sensor, membrane potential fluorescence; series mostly up to 57.1 µM; activation: at the top concentration
# Excerpt: NIH Chemical Genomics Center [NCGC]
# NIH Molecular Libraries Screening Centers Network [MLSCN]
# PI Name: Dr. Marvin Gershengorn
# This cell based assay utilized a cyclic nucleotide gated ion channel (CNG) as a biosensor for cAMP induction. HEK 293 cells stably expressing the modified CNG were purchased from BD biosciences (http://www.atto.com/products/actone/features_benefits.shtml) . Stimulation of cAMP production causes the CNG to open and subsequent membrane depolarization to occur. A fluorescent membrane potential dye (BD biosciences) was utilized to detect cAMP stimulation in cells.
# The cells were maintained in DMEM medium (Invitrogen) containing 10 % FBS (Hyclone), 100 units/ml Penicillin, 100 ug/ml Streptomycin (Invitrogen), and 250 ug/ml Geneticin (Invitrogen) and 1 ug/ml Puromycin (Invitrogen) at 37C in 5% CO2. This assay was used as a counterscreen to "qHTS Assay for Agonists of the Thyroid Stimulating Hormone Receptor", to control for compounds signaling through endogenous receptors and other targets of HEK 293 cells.
# NCGC Assay Protocol Summary:
# High Throughput Screening. Freshly passaged cells were dispensed into 1536-well assay plates at 4 ul/well in DMEM containing phenol red (Invitrogen), 10% FCS (Hyclone), and 100 units/ml Penicillin, 100 ug/ml Streptomycin (Invitrogen) and incubated at 37 C with 5% CO2 for 20 to 36 hrs before the robotic screening. The screen was initiated by addition of 4 ul/well membrane potential dye containing 100 uM RO 20-1724 (Sigma Aldrich), followed by 60 min incubation at room temperature to allow for dye equilibration across the cell membrane. 23 nl/well compound or control was then added to the assay plates, which were incubated for additional 30 min before reading a Envision fluorescence plate reader (Perkin Elmer) in bottom-read mode for fluorescence intensity (emission at 590 nm).
# Keywords: cAMP, CNG Ion Channel, quantitative high throughput screening, qHTS, HTS, probe identification, CNG, cAMP, cyclic nucleotide gated ion channel PubChem
# Potency is the fitted concentration of half-maximal effect.
SMILES,activation,Potency
COc1ccc(C2C(C#N)=C(N)Oc3n[nH]c(C)c32)cc1CN1CCN(c2ccc(F)cc2)CC1 (configuration not stated),-7.97% (inactive),–
COCCNc1cc(-c2c(C)noc2C)ncn1,2.35% (inactive),–
COc1ccc(/C=C/NC(=O)Cc2ccc(OC)c(OC)c2)cc1,28.5% [at 11.4 µM] (inactive) and 7.24% [at 11.4 µM] (inactive),–
Cc1ccc(Cn2c(NC(=O)c3ccco3)nc3ccccc32)cc1,–,25.1 µM (active)
N#Cc1ccc(C(c2nnnn2CCc2ccccc2)N2CCCCCC2)cc1 (configuration not stated),–,15.8 µM (active)
Cc1ccc(-c2nnn(CC(=O)N(CCO)C(C(=O)NC(C)(C)C)c3ccncc3)n2)cc1 (configuration not stated),9.77% (inactive),–
O=C(OCC(COC(=O)c1ccccc1)(COC(=O)c1ccccc1)COC(=O)c1ccccc1)c1ccccc1,20% (inactive),–
Cc1cc(NC(=O)Cn2nc(C(F)(F)F)c3c2CCCC3)no1,-0.746% (inactive),–
COc1ccccc1CNc1ncncc1-c1cccnc1,3.51% (inactive),–
CC(=O)c1cnc(Nc2nc(C)c3cc(C)ccc3n2)nc1C,-1.78% (inactive),–
O=C(CSc1n[nH]c(-c2cccnc2)n1)Nc1ccnc2ccccc12,17.3% (inactive),–
COC(=O)c1ccc(NC(=O)c2ccco2)cc1,8.99% (inactive),–
COc1ccc(OC)c(C(=O)c2coc3ccc(O)c(CN4CCOCC4)c23)c1,17.1% (inactive),–
CCOC(=O)[C@]1(C(/C=C/c2ccco2)NC(=O)OC)CCCC1=O (some centres not stated),0.322% [at 11.4 µM] (inactive),–
O=C(Nc1ccc(Oc2ccccc2)cc1)c1ccco1,9.26% (inactive),–
CC(C)NC(=O)CCCn1c(=S)[nH]c2cc3c(cc2c1=O)OCO3,8.66% (inactive),–
Cc1cc2c(cc1C)NC1=C(N2)O[C@H](c2c[nH]c3ccc(COc4ccccc4)cc23)C1=O,3.07% [at 11.4 µM] (inactive),–
COc1cc(Cl)c(S(=O)(=O)n2cnc(C)c2)cc1Cl,12.1% [at 11.4 µM] (inactive),–
COCCn1c(-c2ccc(OC)c(OC)c2)nc2ccccc21,10.2% (inactive),–
COc1ccccc1NC(=O)C1=C(C)Nc2nnnn2C1c1cccc(Br)c1 (configuration not stated),-0.777% (inactive),–
Cc1cc(C)cc(OCc2nnc(SCC(=O)Nc3ccccc3)o2)c1,6.95% (inactive),–

SMILES,activation,Potency
Cn1c(SCC(=O)c2cccs2)nnc1-c1ccco1,-17.6% (inactive),–
Cn1c(=O)c2c(nc(CN3CCOCC3)n2Cc2ccccc2)n(C)c1=O,-0.85% (inactive),–
O=C(CN1CCN(c2ccccc2F)CC1)c1ccc2c(c1)OCO2,5.84% (inactive),–
O=C(NCc1ccco1)c1cc(-c2cccnc2)nc2ccc(Cl)cc12,–,31.6 µM (active)
COc1ccccc1Nc1ncnc2c1oc1ccccc12,–,31.6 µM (active)
Cn1c(CNc2nc(-c3ccccc3)cs2)nnc1SCC(=O)c1ccccc1,5.27% (inactive),–
Fc1ccc(-c2nnc(CSc3nnc(-c4ccc5c(c4)OCO5)o3)o2)cc1,–,25.1 µM (active)
CC(C)[C@@H](OCc1ccccc1)[C@H](C)/C=N\OC[C@@H](C)[C@H](OCc1ccccc1)C(C)C,2.03% [at 11.4 µM] (inactive),–
O=C(Nc1ccc2c(c1)OCCO2)c1ccncc1,9.97% (inactive),–
Cc1ccc(Cn2c(C)nc3c(c2=O)c2nc4ccccc4nc2n3Cc2ccco2)cc1,2.46% (inactive),–
Cc1noc(C)c1S(=O)(=O)N(CC(=O)Nc1ccc2c(c1)OCCO2)c1ccc(C(C)C)cc1,20.2% (inactive),–
CCc1c(C)sc(NC(=O)OC)c1C(=O)N1CCOCC1,-1.6% (inactive),–
COCCNc1nc(-n2nc(C)cc2C)nc2sc3c(c12)CCCC3,–,15.8 µM (active)
O=C(c1cccc(F)c1)N1CCC2(CC1)CCN(c1ccccc1)CC2,-0.919% (inactive),–
c1ccc(-n2nnnc2N2CCOCC2)cc1,-5.36% (inactive),–
Cc1ccnc(N)c1,16.3% (inactive),–
O=C(Cn1nc(C(F)(F)F)c2c1CCC2)NCc1ccc(F)cc1,14.7% (inactive),–
COC(=O)CSC1=C(C#N)C(c2ccccc2OC)C(C(=O)OC)C(=O)N1 (configuration not stated),-3.31% [at 11.4 µM] (inactive),–
Cc1nn(Cc2ccccc2)c(Cl)c1C(=O)OC1CCOC1=O (configuration not stated),2.04% (inactive),–
CO[C@H]1COC(=O)[C@@H](C)NC(=O)C/C=C\[C@@H](C)[C@H](OC)COC(=O)C/C=C\[C@@H]1C,2.45% [at 11.4 µM] (inactive),–
CCC/C=C(\CCC)C(NC(=O)Cc1ccccc1)c1ccc(C(=O)OC)cc1 (configuration not stated),–,15.8 µM (active)

SMILES,activation,Potency
COCCn1c(SCC(=O)Nc2cc(Cl)ccc2OC)nc2c(c1=O)SC(C)C2 (configuration not stated),27.1% (inactive),–
O=C(Cn1nnc(-c2ccccc2)n1)NCc1ccc2c(c1)OCO2,12.1% (inactive),–
CC(=O)c1nc(N2C(=O)C3CC=C(C)CC3C2=O)sc1C (configuration not stated),1.5% (inactive),–
COc1ccccc1CN1CC2(CCN(S(=O)(=O)c3ccccc3)CC2)C1,7.71% (inactive),–
c1ccc(COc2nsnc2N2CCOCC2)cc1,27.1% (inactive),–
Cc1cc(/C=N/n2cnnc2)c(C)n1-c1ccc2ncccc2c1,–,3.98 µM (active)
O=C(c1cc(C(F)(F)F)cc(C(F)(F)F)c1)N1CCC2(CCCN(c3ccccn3)C2)CC1,–,25.1 µM (active)
c1ccc(-c2cc(-c3nnc4sc(-c5ccccn5)nn34)[nH]n2)cc1,–,25.1 µM (active)
Cn1nnc(NC(=O)CSc2ncn[nH]2)n1,1.91% (inactive),–
CC(Cc1ccccc1)C(=O)N(C)Cc1ccccc1 (configuration not stated),16.5% (inactive),–
Cc1cccc(OCc2nnc(SCc3nc4cc(C(F)(F)F)ccc4c(=O)[nH]3)o2)c1,2.42% (inactive),–
CCc1ccc(-c2nnn(Cc3nc4ccccc4s3)n2)cc1,–,15.8 µM (active)
O=C(Nc1ccccc1)N[C@H]1C[C@H](C(=O)O)Nc2cc(Cl)cc(Cl)c21,8% (inactive),–
COCCCNC(=O)CCc1nc2cccnc2n1Cc1ccc(OC)cc1,-5.11% (inactive),–
N#Cc1nc(COc2ccc(-c3ccccc3)cc2)oc1NCc1cccnc1,16.9% (inactive),–
CC(C)[C@H](NC(=O)Nc1ccc(S(N)(=O)=O)cc1)C(=O)O,3.41% (inactive),–
CCCOc1ccccc1C1CC(=O)Nc2cc3c(cc21)OCO3 (configuration not stated),–,7.94 µM (active)
COC(=O)c1ccc(NCC(=O)c2ccccc2)cc1,7.18% (inactive),–
COc1ccc(CCn2nnnc2C(c2ccccc2)N2CCN(C)CC2)cc1OC (configuration not stated),26.2% (inactive),–
CCN(CC)C(=O)CCC(=O)Nc1ccc(C(=O)OC)cc1,2.85% (inactive),–
